Measured values published in PubChem BioAssay.
For part of these data: Entries with a potency or affinity are not part of this list. The source made the active and inactive calls. Unless noted, how the calls were made is not given here.

Columns and labels:
[1] = target: Cell division control protein 42 homolog (Homo sapiens) (UniProt P60953); experiment: activated mutant Cdc42 GTP-binding inhibitors, dose response, biochemical, multiplex bead flow cytometry, Bodipy-FL-GTP (AID 1333;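 active means fitted half-maximal concentration within the tested dose range, moderate curve steepness, a statistically real signal drop, and little compound fluorescence or tag-binding interference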)
[2] = target: Cell division control protein 42 homolog (Homo sapiens) (UniProt P60953); experiment: wildtype Cdc42 GTP-binding inhibitors, dose response, biochemical, multiplex bead flow cytometry, Bodipy-FL-GTP (AID 1334;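 active means fitted half-maximal concentration within the tested range, moderate curve steepness, significant signal drop, and little compound fluorescence or bead-linkage interference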); conditions: bead-based flow cytometry, Bodipy-FL-GTP binding to GST-Cdc42; at 100 µM (top of the series) unless noted
[3] = target: GTPase HRas (Homo sapiens) (UniProt P01112); experiment: inhibitors of GTP binding to wildtype Ras, dose response, biochemical, multiplex bead flow cytometry (AID 1335;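 active means fitted half-maximal concentration within 10 nM to 100 µM, steepness 0.5 to 2, significant signal drop, low assay interference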); conditions: bead-based flow cytometry, Bodipy-GTP binding to GST-Ras; at 100 µM (top of the series) unless noted
[4] = test system: Ras-related protein Rab-7a (dog), GTP binding; experiment: Rab7 GTP binding inhibitors, potency, dose response, biochemical, wildtype, multiplex bead flow cytometry (AID 1336)
[5] = target: Ras-related C3 botulinum toxin substrate 1 (Homo sapiens) (UniProt P63000); experiment: wildtype Rac1 GTP binding inhibitors, dose response, biochemical, multiplex bead flow cytometry (AID 1340;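 active means dose curve with midpoint inside tested range, moderate steepness, plateau gap beyond fit error, low compound glow and bead-link interference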); conditions: GST-Rac1 beads, Bodipy-FL-GTP binding; at 100 µM (top of the series) unless noted
[6] = target: GTPase HRas (Homo sapiens) (UniProt P01112); experiment: activated Ras mutant GTP binding inhibitors, dose response, biochemical, multiplex bead flow cytometry (AID 1341;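 active means dose-response curve with midpoint inside the tested range, moderate steepness, significant amplitude and little compound fluorescence or bead-attachment interference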;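 further: GST-tagged constitutively activated Ras mutant immobilized on beads and multiplexed with other GTPases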)

Sequence of GTPase HRas (Homo sapiens) (P01112 whole entry, looked up): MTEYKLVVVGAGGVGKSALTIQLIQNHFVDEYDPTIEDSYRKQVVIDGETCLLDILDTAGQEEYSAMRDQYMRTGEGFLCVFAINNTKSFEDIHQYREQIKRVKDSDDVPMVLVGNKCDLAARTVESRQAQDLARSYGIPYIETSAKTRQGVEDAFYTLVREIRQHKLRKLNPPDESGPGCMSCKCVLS
Sequence of Cell division control protein 42 homolog (Homo sapiens) (P60953 whole entry, looked up): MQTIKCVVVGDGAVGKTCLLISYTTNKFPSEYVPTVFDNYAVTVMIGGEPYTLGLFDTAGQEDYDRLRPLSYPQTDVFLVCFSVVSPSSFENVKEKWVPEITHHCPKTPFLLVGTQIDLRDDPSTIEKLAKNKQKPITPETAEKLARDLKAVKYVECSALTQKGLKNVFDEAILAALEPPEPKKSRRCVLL

SMILES	outcome [1]	fluorescence, percent of control (lower = inhibition) [2] [%]	GTP binding, percent of control [3] [%]	outcome [4]	GTP binding signal, raw median fluorescence (lower = inhibition) (MCF (arbitrary fluorescence units)) [5]	outcome [6]
CCCOc1ccc(OCCSc2nc3ccccc3n2CC(=O)O)cc1	inactive	60.2	87.7	inactive	35.1	inactive
O=S(=O)(Nc1ncn[nH]1)c1ccc2ccccc2c1	inactive	62.3	70.5	inactive	224	inactive
CCOc1ccc2nc(SCc3ccc(CC(=O)O)cc3)c(C#N)cc2c1	inactive	28.4	73.2	inactive	201	inactive
Cc1cccc(CSc2ncccc2C(=O)O)c1	inactive	69.2	70.8	inactive	314	inactive
Cc1cc(NC(=O)c2cccc(C(=O)Nc3cc(C)on3)n2)no1	inactive	40	86.3	inactive	296	inactive
O=C(O)c1ccc(CNCc2ccc(F)cc2)s1	inactive	61.1	84.5	inactive	34.7	inactive
Nc1cccc(S(=O)(=O)c2cccc(N)c2)c1	inactive	96.8	150	inactive	191	inactive
Cc1cccc(C)c1CNc1ncccc1C(=O)O	inactive	59	215	inactive	56.4	inactive
O=C(O)c1ccc(Nc2nc(-c3cc4ccccc4oc3=O)cs2)cc1O	inactive	29.2	74.6	inactive	177	inactive
O=C(O)c1ccc(CSCc2cccc(Cl)c2)o1	inactive	57.3	81.4	inactive	30.1	inactive
N#C/C(=C(/O)COc1ccc(Br)cc1)c1nnc2n1CCCCC2	inactive	29.2	79.2	inactive	262	inactive
Cc1ccccc1-c1nnc(NC(=O)c2ccc(N3C(=O)CCC3=O)cc2)s1	inactive	48.6	65.8	inactive	236	inactive
O=C(Cc1csc(Nc2nc(=S)[nH]c3ccccc23)n1)NCCCN1CCN(c2cccc(Cl)c2)CC1	inactive	34.3	75.8	inactive	192	inactive
COC(=O)c1cccc(Nc2cc(C)nc(-c3ccccc3O)n2)c1	inactive	43.1	54.2	inactive	148	inactive
Cn1cc([C@@H]2C[C@H]3CN(Cc4cccc(Cl)c4)C(=O)[C@]34CCCN24)c2ccccc21	inactive	61.3	111	inactive	276	inactive
CC(C)CCNC(=O)CN(CCCN1CCOCC1)C(=O)Cn1nnc(-c2ccc(F)cc2)n1	inactive	98.9	180	inactive	184	inactive
CCOc1ccc(NCc2ccccc2OCc2cccc(F)c2)cc1	inactive	69.4	68.1	inactive	0	inactive
Cc1ccc(/C(N)=N/OC(=O)CCC2CCCCC2)cc1	inactive	80.5	154	inactive	180	inactive
O=C(CCc1ccc(S(=O)(=O)NCCc2ccccc2)cc1)Nc1ccc2c(c1)OCO2	inactive	52.3	67.2	inactive	212	inactive
Cc1cccc(C)c1CCNc1ncccc1C(=O)O	inactive	76.7	245	inactive	67.9	inactive

SMILES	outcome [1]	fluorescence, percent of control (lower = inhibition) [2] [%]	GTP binding, percent of control [3] [%]	outcome [4]	GTP binding signal, raw median fluorescence (lower = inhibition) (MCF (arbitrary fluorescence units)) [5]	outcome [6]
COc1cc2[nH]c(=S)nc(NC3CCCC3)c2cc1OC	inactive	25.9	56.7	inactive	124	inactive
Cc1cccc(COc2nc3ccccc3cc2C(=O)O)c1	inactive	54.8	213	inactive	52.2	inactive
O=C(O)c1cc2ccccc2nc1OCCc1ccccc1	inactive	55.8	222	inactive	50.3	inactive
COc1cc(N2CCCC2)c(OC)cc1/C=c1/sc2nc3ccccc3n2c1=O	inactive	76	82	inactive	195	inactive
CC(C)(C)OC(=O)N[C@@H](Cc1ccccc1)c1nnc(S(=O)(=O)Cc2cccc(F)c2)o1	inactive	33	77	inactive	260	inactive
Nc1nc(CN2CCN(c3ccccc3F)CC2)nc(N2CCCc3ccccc32)n1	inactive	28.5	69.6	inactive	210	inactive
O=[N+]([O-])c1ccc(/C=C/C2=NN(c3ccccc3)C(c3ccco3)C2)cc1 (stereo not given)	inactive	135	132	inactive	258	inactive
COc1cccc(N2CCN(C(=O)c3cccn4c(=O)c5c(C)c(C)sc5nc34)CC2)c1	inactive	32.1	72.9	inactive	163	inactive
COc1ccc(C2(CNC(=O)C(c3ccccc3)c3ccccc3)CCOCC2)cc1OC	inactive	34	80.6	inactive	276	inactive
Cc1cc(NCc2sc(C(=O)O)cc2C)ccc1Br	inactive	57.8	81.7	inactive	33.8	inactive
O=c1[nH]c(=O)c2nnc(N/N=C\c3ccc(O)cc3)nc2[nH]1	inactive	32.2	69.1	inactive	147	inactive
Cn1c(O)c(C2=c3ccccc3=NC2=O)[nH]c1=S	inactive	37.9	83.1	inactive	214	inactive
Cc1ccc(S(=O)(=O)N(C)C)cc1NC(=O)COC(=O)c1ccc(Cl)cc1	inactive	39.2	86	inactive	265	inactive
C=CCc1cc(/C=C/c2nc(O)c([N+](=O)[O-])c(=O)[nH]2)cc(OC)c1O	inactive	31.5	77.1	inactive	177	inactive
O=C(O)c1cc(Sc2ccc(F)cc2)nc2ccccc12	inactive	59.8	86	inactive	30.2	inactive
O=c1c2ccccc2nc2c3ccccc3c(NCCO)nn12	inactive	27.1	65	inactive	165	inactive
O=S(=O)(Cc1ccccc1)c1ccccc1-c1nnc(-c2ccccc2)o1	inactive	89.9	166	inactive	188	inactive
CCN(CC)c1ccc(/C=c2/sc3nnc(-c4ccccc4C)n3c2=O)cc1	inactive	120	123	inactive	236	inactive
Clc1cccc(Cl)c1/C=N\Nc1nccs1	inactive	96.7	151	inactive	190	inactive
CCOc1ccc(-n2c(SCC(=O)NC(C)CC)nc3n[nH]c(C)c3c2=N)cc1 (stereo not given)	inactive	38.4	48.1	inactive	0	inactive

SMILES	outcome [1]	fluorescence, percent of control (lower = inhibition) [2] [%]	GTP binding, percent of control [3] [%]	outcome [4]	GTP binding signal, raw median fluorescence (lower = inhibition) (MCF (arbitrary fluorescence units)) [5]	outcome [6]
COc1ccc(/C=C2\SC(=S)NC2=O)cc1OS(=O)(=O)c1ccc(NC(C)=O)cc1	inactive	30.9	80.1	inactive	261	inactive
Cc1n[nH]c(=S)c2nn(-c3cccc(Cl)c3)c(C)c12	inactive	55.8	71.1	inactive	217	inactive
O=C(O)c1cc(C(=O)O)cc(-c2ccc(/C=c3/sc4nc5ccccc5n4c3=O)o2)c1	inactive	30	72.3	inactive	185	inactive
Cc1ccc(-c2nnc(-c3ccccc3S(=O)(=O)Cc3ccc(Cl)cc3)o2)cc1	inactive	90.3	165	inactive	184	inactive
COc1cccc(C2CC(c3ccccc3)=NN2S(=O)(=O)c2ccc(C)cc2)c1OC (stereo not given)	inactive	93.3	141	inactive	311	inactive
Cc1ccccc1NC(=O)CN1C(=O)S/C(=C\c2ccc(-c3cc(C(=O)O)ccc3C)o2)C1=O	inactive	30.5	77.4	inactive	258	inactive
Cc1cc(C(=O)NC(=S)Nc2cccc(C(=O)O)c2C)ccc1[N+](=O)[O-]	inactive	37.3	85.8	inactive	272	inactive
COc1cc([N+](=O)[O-])ccc1N=Nc1c(N)[nH]n(-c2ccccc2)c1=O	inactive	30.5	74.5	inactive	188	inactive
Cc1cc(C)n2nc(C(=O)N3CCCC(CNS(=O)(=O)c4cccs4)C3)cc2n1 (stereo not given)	inactive	37.1	85.6	inactive	284	inactive
COC(=O)c1ccc(/C=N/Nc2nc(-c3ccc(Cl)cc3Cl)cs2)cc1	inactive	39.1	81.6	inactive	242	inactive
COc1cc(N2CCCC2)c(OC)cc1/C=C(/C#N)c1cccc(F)c1	inactive	137	214	inactive	210	inactive
O=C(COn1nnc2ccc(Cl)cc21)NCc1ccccc1	inactive	89.6	154	inactive	183	inactive
Cc1nc2c(-c3ccc(Cl)cc3)c(C)[nH]n2c(=O)c1Cc1ccccc1	inactive	34.5	75.9	inactive	158	inactive
COc1cc(/C=N/Nc2ccc(S(N)(=O)=O)cc2)cc(OC)c1OC	inactive	31.7	75.4	inactive	175	inactive
Cc1nc2cc(C(=O)NCc3ccc4c(c3)OCO4)ccc2n1-c1ccc(Br)cc1	inactive	42.6	62.2	inactive	172	inactive
CCC(C)C(=O)Nc1ccc(OC)cc1OC (stereo not given)	inactive	92.4	161	inactive	186	inactive
O=S(=O)(Nc1cccc(-c2cn3cccnc3n2)c1)c1ccc(F)cc1	inactive	36.5	46	inactive	0	inactive
Cc1sc2ncnc(Sc3ccccc3C(=O)O)c2c1C	inactive	103	117	inactive	84.4	inactive
CCOc1cc(/C=N/NC(=O)C(C)Sc2ccccc2)ccc1O (stereo not given)	inactive	31.8	73.5	inactive	165	inactive
Cc1nc2nc(SCC(=O)O)nn2c(C)c1Cc1c(F)cccc1Cl	inactive	28.4	75.3	inactive	221	inactive
